From PubChem BioAssay AID1851 (National Center for Advancing Translational Sciences (NCATS), 2009) come the findings set out here.

In all, about 16,000 compounds went through this assay and about 4,000 (25%) were called active. Not shown: some 26% with an inconclusive outcome. Not all results are given here. Unmarked numbers belong to inactive results. The call rests on the fitted dose curve; in most records, active means well fitted curve in the direction sought with a large enough effect; inconclusive means small, poorly fitted or top-dose-only effect, or effect the other way; inactive means no such curve, though single readings can be large or run the other way.
On the % scale 0 is the no-effect control and ±100 the full control effect.

For this assay, the target named is Cytochrome P450 2C9 (Homo sapiens) (UniProt P11712). Put plainly: Cytochrome panel assay with activity outcomes. To be noted: recombinant CYP, pro-luciferin dealkylation, luminescence, p450-cyp2c9; series mostly up to 57.1 µM; activity, negative = inhibition: at the top concentration.
Sequence of Cytochrome P450 2C9 (Homo sapiens) (P11712 whole entry, looked up): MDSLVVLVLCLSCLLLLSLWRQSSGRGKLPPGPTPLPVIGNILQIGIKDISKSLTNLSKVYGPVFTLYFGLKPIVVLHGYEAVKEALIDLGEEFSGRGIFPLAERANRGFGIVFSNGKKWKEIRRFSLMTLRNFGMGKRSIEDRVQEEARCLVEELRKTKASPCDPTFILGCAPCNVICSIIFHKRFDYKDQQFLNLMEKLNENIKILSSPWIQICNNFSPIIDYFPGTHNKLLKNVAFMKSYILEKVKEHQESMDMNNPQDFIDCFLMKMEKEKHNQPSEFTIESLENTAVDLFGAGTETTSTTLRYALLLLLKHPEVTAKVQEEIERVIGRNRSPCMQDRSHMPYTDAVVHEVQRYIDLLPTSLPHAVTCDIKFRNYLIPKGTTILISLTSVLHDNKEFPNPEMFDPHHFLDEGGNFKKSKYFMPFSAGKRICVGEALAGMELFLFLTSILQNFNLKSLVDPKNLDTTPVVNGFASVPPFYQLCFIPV
As to `COC(=O)c1ccccc1NC(=O)c1cc2nc(C3CC3)cc(C(F)(F)F)n2n1`, the AC50 is 3.55 µM (active).
`O=C1C2C3C=CC(C3)C2C(=O)N1/N=C/c1cn(Cc2ccccc2)c2ccccc12` (stereo unspecified): the “activity, negative = inhibition” value is -48.5%.
As for `Cc1ccc(C(=O)Nc2nc3ccccc3n3nnnc23)cc1`, the “activity, negative = inhibition” value was -12.8%.
Take `Cn1cc([N+](=O)[O-])c(C(=O)Nc2cc(Oc3cccnc3)cc([N+](=O)[O-])c2)n1`: the AC50 was 5.62 µM (active).
As for `C/C(=N\OC(=O)c1ccc(F)cc1)c1nccs1`, the “activity, negative = inhibition” value is -20.9%.
Still for that read-out and setting: under `C[C@@]12C(=O)OC(=O)[C@@]1(C)[C@@H]1CC[C@@H]2O1` stands 8.97%; under `O=C(O)CC12C[C@H]3C[C@@H](CC(O)(C3)C1)C2`, -4.71% [at 11.4 µM]; under `Cc1[nH]c(N)nc(=S)c1CCCNc1ccccc1`, -9.42% [at 11.4 µM].
Consider `COc1ccc(C2(C(=O)N3CCOCC3)CCCC2)cc1`, for which the “activity, negative = inhibition” value is -17.7%.
In the case of `Cc1cccc(OCCn2c(S(=O)(=O)O)nc3ccccc32)c1`, the AC50 is 5.62 µM (active).
As for `N[C@@]1(C(=O)O)CN[C@H](C(=O)O)C1`, the “activity, negative = inhibition” value is 2.03%.
For `Cc1ccc(NC(=S)NC(=O)c2c(-c3ccccc3Cl)noc2C)cc1`, the AC50 is 1.41 µM (active).
Regarding `O=[N+]([O-])c1ccc(CSc2ncnc3c2ncn3[C@@H]2O[C@@H](CO)[C@@H](O)[C@H]2O)cc1`, the “activity, negative = inhibition” value is 5.51%.
In the case of `Brc1ccc(-c2nnc(-c3cccc(Br)c3)o2)cc1`, the “activity, negative = inhibition” value was -6.6%.
Consider `CC(C)=CCC/C(C)=C/CO/N=C1/C[C@@H](O)[C@@H](O)[C@@H]2[C@@H]3C(=O)N(Cc4ccc5c(c4)OCO5)C(=O)[C@H]3CC[C@H]12`, for which the activity, negative = inhibition was -26.4% [at 11.4 µM].
As to `N#Cc1cccc(NC(=O)N2CCCC3(CCN(C(=O)c4cc(C(F)(F)F)cc(C(F)(F)F)c4)CC3)C2)c1`, the “activity, negative = inhibition” value was 1.82%.
Take `COC(=O)c1ccc(NC(=S)N2CCN(Cc3cccc(C)c3)CC2)cc1`: the AC50 is 25.1 µM (active).
Consider `Cc1cnc(CNc2cc(-c3ccccc3CN(C)C)ncn2)cn1`, for which the activity, negative = inhibition was 10.9% [at 2.29 µM].
`Clc1ccc(C(c2nnnn2C2CCCC2)N2CCN(Cc3ccncc3)CC2)cc1` (stereo unspecified): the AC50 is 1.12 µM (active).
`COC(=O)c1cc(NC(=O)N2c3ccccc3Sc3ccccc32)cc(C(=O)OC)c1`: the AC50 is 3.55 µM (active).
Regarding `COC(=O)C1=C(C)NC2=C(C(=O)CCC2)C1c1cn(Cc2ccc(Cl)cc2Cl)nc1-c1ccccc1` (stereo unspecified), the AC50 is 1 µM (active).
In the case of `COc1ccc(C(=O)N2CCC3(CC2)CN(C(=O)NC(C)C)C3)cc1`, the “activity, negative = inhibition” value was -3.69%.
As for `CC(=O)NCCNc1nc(-c2ccccc2C(F)(F)F)nc2ccccc12`, the activity, negative = inhibition is 5.47% [at 2.29 µM].
With `NCCSCCc1ccccc1`, the “activity, negative = inhibition” value was -27.8% [at 11.4 µM].
Take `COc1ccccc1CCn1c(=O)c(-c2ccccc2)nc2cncnc21`: the half-maximal activity concentration (AC50) is 5.01 µM (active).
The same measure, in the same setting: the same measure for `CCCNC(=O)OC[C@@H]1O[C@H](CCO/N=C\c2ccc(C(=O)N3[C@H](c4ccc(C)cc4)[C@@H](C)CC[C@H]3C(=O)OC)cc2)C=C[C@@H]1Oc1ccc(OC)cc1`: 3.98 µM (active).
